Assay outcomes: PubChem, National Center for Advancing Translational Sciences (NCATS)
IMPase Li cell: qHTS Assay for Identifying the Cell-Membrane Permeable IMPase Inhibitors: Potentiation with Lithium | CHO-M1 cells, IP1 TR-FRET (IP-One), carbachol + lithium | Potency, µM (top dose mostly 59.4 µM), inactives show at the top dose activity, negative = IMPase inhibition, usual class: inhibitors | actives 0.35% (n = 210,000); active = well fitted curve in the direction sought with a large enough effect; inconclusive = small, poorly fitted or top-dose-only effect, or another doubt; inactive = no such curve, though single readings can be large; an effect the other way counts as inactive or inconclusive;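 note: IP1 builds up when IMPase is blocked and the TR-FRET signal falls; potency is the fitted concentration of half-maximal effect; plate controls were basal vehicle for no effect and high inhibitor control for full effect; nearly all actives have a fitted effect of over 50% in size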
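Readout is a homogeneous TR-FRET IP1 immunoassay (Ex 320, Em 665 and 620), where raised cytosolic IP1 lowers signal. Cells were CHO-M1 treated 30 min at 37C with test compounds plus a little lithium; AC50 values came from Hill-equation fitting.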
IMPase inh: qHTS Assay for Identifying the Cell-Membrane Permeable IMPase Inhibitors | inhibition (IP1 accumulation), % at 46.1 µM | AID 901, 2007 | 120,000 tested, under 10 active | CHO-M1 cells, IP1 accumulation, HTRF TR-FRET ratio; active = well fitted curve in the direction sought with a large enough effect in the signal ratio, not every such curve was filed as active; inconclusive = small, poorly fitted or top-dose-only effect, or a change in a side signal; inactive = no such curve, though single readings can be large or run the other way; the % refers to the signal ratio;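 note: cells stimulated with carbachol in lithium chloride buffer; plate controls were DMSO basal wells for no effect and reference inhibitor wells for full effect; higher means more IMPase inhibition seen as more IP1 and lower FRET ratio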
Target sequence (P97697 whole entry, looked up): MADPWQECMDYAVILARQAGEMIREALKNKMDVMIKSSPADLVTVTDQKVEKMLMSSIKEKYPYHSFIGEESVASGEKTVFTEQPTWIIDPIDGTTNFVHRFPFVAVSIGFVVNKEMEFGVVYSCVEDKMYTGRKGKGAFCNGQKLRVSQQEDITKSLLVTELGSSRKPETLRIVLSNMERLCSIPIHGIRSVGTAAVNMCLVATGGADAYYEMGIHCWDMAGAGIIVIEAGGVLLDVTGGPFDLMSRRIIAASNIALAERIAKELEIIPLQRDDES
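Measured: the HTRF emission ratio (665/620 nm) plus the 620 nm donor channel, each fitted to the Hill equation to give AC50. Cells were CHO-M1 given compounds up to 46 uM and a 30 min carbachol stimulation at 37C.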
HPGD block: qHTS Assay for Inhibitors of HPGD (15-Hydroxyprostaglandin Dehydrogenase); 15-hydroxyprostaglandin dehydrogenase [NAD(+)] (Homo sapiens), P15428; purified HPGD, NADH fluorescence kinetic, PGE2 substrate; Potency, µM, for the others: top-dose activity change, negative = inhibition, most hits filed as inhibitors; actives 4.3% (n = 150,000); AID 894, 2007; note: potency is the fitted concentration of half-maximal effect
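NADH formation kinetics: reaction with 30 uM PGE2 and 1 mM NAD+ (final), 20 nM enzyme, Tris-HCl pH 8 with Tween 20, after 15 min compound preincubation at room temperature. Fluorescence change, last versus first of five reads.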
PNC assembly inh: High Content Assay for Compounds that inhibit the Assembly of the Perinucleolar Compartment | PC3M PTB-GFP, PNC prevalence imaging, 16 h; hits give low values | activity change (PNC), negative = inhibition, % at 10 µM | actives 3.1% (n = 140,000) | AID 2417, 2010;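 active = readout at or below -70, meaning at least 70% loss of cells showing the perinucleolar compartment, a nuclear body marking cancer cells; inconclusive = readout between -30 and a set limit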;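 note: plate controls were DMSO wells for no effect and camptothecin positive control wells for full effect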
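PC3M cells stably expressing PTB-GFP, 750–1000 cells/well, treated 16 h at 37 °C with compound (23 nl of library stock), in duplicate. After paraformaldehyde fixation and Hoechst stain, imaged at 20x; PNC prevalence scored by image analysis.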
ALDH1A1 inh: qHTS Assay for Inhibitors of Aldehyde Dehydrogenase 1 (ALDH1A1); Aldehyde dehydrogenase 1A1 (Homo sapiens), P00352; Purified ALDH1A1, NADH fluorescence, propionaldehyde substrate; Potency, µM (series often up to 75.3 µM), for the others: at the highest dose activity, negative = inhibition, hits mostly inhibitors; actives 7.3% (n = 220,000);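 note: potency is the fitted concentration of half-maximal effect; plate controls were no enzyme wells and a reference inhibitor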
NPSR antagonist: qHTS Assay for Antagonists of the Neuropeptide S Receptor: cAMP Signal Transduction | Q6W5P4 | actives 1% (n = 220,000) | CHO-NPSR cells, cAMP TR-FRET, antagonist mode | Potency, µM (titrated, usually from 38.3 µM), inactives show at the highest dose activity change, negative = inhibition, hits mostly inhibitors; active = well fitted curve in the direction sought with a large enough effect; inconclusive = small, poorly fitted or top-dose-only effect, or another doubt; inactive = no such curve, though single readings can be large; an effect the other way counts as inactive or inconclusive; note: potency is the fitted concentration of half-maximal effect; nearly all actives have a fitted effect of over 50% in size
Target sequence (Q6W5P4 whole entry, looked up): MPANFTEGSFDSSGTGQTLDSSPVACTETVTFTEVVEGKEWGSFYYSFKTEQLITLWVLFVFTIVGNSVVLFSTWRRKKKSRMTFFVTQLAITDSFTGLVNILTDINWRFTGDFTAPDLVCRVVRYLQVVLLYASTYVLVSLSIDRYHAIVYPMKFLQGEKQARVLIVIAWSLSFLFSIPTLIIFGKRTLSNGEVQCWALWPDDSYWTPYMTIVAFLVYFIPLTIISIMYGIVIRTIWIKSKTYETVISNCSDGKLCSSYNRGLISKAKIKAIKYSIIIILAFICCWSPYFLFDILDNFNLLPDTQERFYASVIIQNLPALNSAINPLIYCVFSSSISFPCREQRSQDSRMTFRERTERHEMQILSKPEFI
Numbers without * were called inactive; ? = inconclusive; . = no result shown; [ ] = dose if it differs, or a comment. Hits are enriched below; roughly 11% of the tested compounds scored in any of these assays. Unless noted, calls come from the whole dose curve; as a rule, active = well fitted inhibition curve with a large enough effect (not every such curve was filed as active); inconclusive = small, poorly fitted or top-dose-only effect, or another doubt; inactive = no such curve, though single readings can be large or run the other way. Unless noted, % is set by controls: 0 for no effect and ±100 for the full control effect.

SMILES	IMPase Li cell	IMPase inh	HPGD block	PNC assembly inh	ALDH1A1 inh	NPSR antagonist
Cc1cc(C(=O)N/N=C/c2cn[nH]c2-c2ccccc2)cs1	-3%	.	-8%	-114*	0%	-2%
CC(C)c1ccc2nc3sc(C(=O)N4CCc5ccccc5C4)c(N)c3cc2c1	2%[38.3 µM]	1	16µM*	56	-15%	-25%[46.1 µM]
O=C(CCCOc1ccccc1)NC(=S)Nc1ccccc1	1%	.	.	.	10µM*	-15%
COC(=O)/C=C/C(=O)Nc1cccnc1	.	8	.	12	-18%	-9%[46.1 µM]
O=C(O)C1=C(C(=O)Nc2cc(C(F)(F)F)ccc2Cl)CCCC1	-1%	.	.	.	-11%	1%
Cc1ccccc1CN1C(=O)C(O)(CC(=O)c2ccncc2)c2ccccc21 (centres undefined)	8%[38.3 µM]	3	-15%	-23	0.11µM*	?
CC(C(=O)NCC1CCCO1)N1C(=O)C2C3CC(C(Br)C3Br)C2C1=O (centres undefined)	.	.	.	.	.	14%
COc1ccc(NC(=S)NNC(=O)CNc2ccc(Cl)cc2)cc1	4%	.	.	.	10µM*	-15%
COCCCNC(=O)/C(C#N)=C1\N=C(NC(=O)c2cccs2)c2ccccc21	.	.	.	.	4µM*	21%
COC(=O)c1ccc(CSc2nnc3n(Cc4ccccc4OC)c(=O)c4ccccc4n23)o1	20%[38.3 µM]	-6	-18%	-8	?	-17%[46.1 µM]
Cc1cc(=O)oc2cc(OC(=O)c3ccco3)ccc12	?	.	.	.	-1%	-9%
CC(C)Sc1nc(-c2ccccc2)cc(=O)[nH]1	-1%[38.3 µM]	-6	-30%	-14	20µM*	-5%[46.1 µM]
CCN(CC)c1ccc(/C=C(\C#N)C(N)=O)cc1	31%	.	.	.	32µM*	12%
Cc1ccc2nc(/N=C(\N)NC(=O)NC3CCCCC3)nc(C)c2c1	.	.	.	.	.	-55%
Cc1cc(-c2ccccc2)nc(N/N=C/c2ccco2)n1	-13%[38.3 µM]	5	-8%	?	-6%	-9%[46.1 µM]
CCOc1cc(CN2CCN(c3cccc(C(F)(F)F)c3)CC2)ccc1O	.	-2	.	18	-1%	-23%[46.1 µM]
Fc1ccccc1CSc1ccc(-c2ccco2)nn1	3%	.	.	.	28µM*	-12%
COc1ccc2cc(C(=O)C3CCCN(C(=O)c4cc(=O)n(C)c(=O)n4C)C3)ccc2c1 (centres undefined)	0%	.	.	.	?	-5%
NC(=O)SCC(=O)Nc1ccccc1C(=O)O	.	.	.	.	-1%	-21%
O=C(COc1cccnc1[N+](=O)[O-])N1N=C(c2ccc(Cl)cc2)CC1c1ccco1 (centres undefined)	13%	.	.	.	13µM*	-29%
O=C1N(Cc2cccc(Cl)c2)C[C@@H]2C[C@@H](c3cccn3-c3cccnc3)N3CCC[C@@]123	12%	.	.	.	7.1µM*	59%
CCC(=O)Nc1ccc(-c2cc(-c3ccccc3)nc(-c3ccc(NC(=O)CC)cc3)n2)cc1	10µM*	?	?	?	?	3%[46.1 µM]
N#Cc1cnc2c(-c3ccccc3)c(-c3ccccc3)nn2c1N	17%	.	.	.	?	-25%
O=C(NCCc1ccccc1)c1nc2c(nnn2Cc2ccccc2Cl)c(=O)[nH]1	2%	4	7.9µM*	-25	12%	-25%[46.1 µM]
CCN(CC)c1nc2ccccc2c(N)c1-c1ccccc1	13%[38.3 µM]	15	?	-9	14µM*	-5%[46.1 µM]
SMILES	IMPase Li cell	IMPase inh	HPGD block	PNC assembly inh	ALDH1A1 inh	NPSR antagonist
COCC(=O)NC1CCN(CC(=O)Nc2ccc(OC)cc2[N+](=O)[O-])CC1	9%[38.3 µM]	2	-11%	-26	13µM*	2%[46.1 µM]
Cc1ccc(Nc2nc3ccccc3c(=O)[nH]2)cc1C	-1%	.	.	.	6%	-6%
CN(C)/C=N/c1cnc(C(=O)c2ccc(Cl)cc2)n1C	6%[38.3 µM]	3	16µM*	9	-1%	?
N#CC1=C(N)N2C(=C(C#N)C13CCCCC3)SC1CCCCC12O (centres undefined)	10%	13	-13%	?	0.71µM*	-5%[46.1 µM]
COc1cccc(-c2cc(C(=O)N3CCCCCC3)no2)c1	40%[38.3 µM]	12	2.5µM*	-108*	?	?
COc1ccc(C2=NOC(C(=O)N3CCCc4ccccc43)C2)cc1 (centres undefined)	13%[38.3 µM]	5	-9%	-4	13µM*	-21%[46.1 µM]
CCOc1ccc(C(=S)N2CCCC2)cc1	16%[38.3 µM]	13	-22%	2	?	-6%[46.1 µM]
CCOC(=O)c1sc(NC(=O)C2CC2)cc1C	2%	-14	-7%	?	-4%	11%[46.1 µM]
CCN(CC)C(=O)c1sc(NC(=O)c2cc(-c3ccc(C)s3)nc3ccccc23)c(C(=O)OC)c1C	-11%[38.3 µM]	-7	?	?	?	?
COc1cc(/C=C/C(=O)N2CCN(C)CC2)cc(S(=O)(=O)N2CCc3ccccc32)c1OC	.	.	.	.	.	2%
O=C(NC1CC1)C1CCCN(C(=O)Nc2ccc(F)cc2)C1 (centres undefined)	-2%	.	-13%	?	4%	-39%
CCN(CC)S(=O)(=O)c1ccc(NC(=O)c2cccs2)cc1	3%	.	.	.	4%	2%
O=C(COC(=O)c1ccccc1Nc1ccc(SC(F)F)cc1)NCc1ccco1	-3%[38.3 µM]	6	14µM*	25	-7%	-24%[46.1 µM]
CN(C)C(=O)c1ccc(NC(=O)c2ccccc2Sc2ccccc2C#N)cc1	6%	.	18µM*	34	-12%	15%
CCC(=O)Nc1ccc2c(c1)C(=O)N(C)C2=O	-3%[38.3 µM]	0	?	-26	?	-2%[46.1 µM]
CC1CCCN(c2c([N+](=O)[O-])c(=O)oc3ccccc23)C1 (centres undefined)	12%[38.3 µM]	1	-17%	-29	8%	-1%[46.1 µM]
CCOC(=O)C1CCCN(C2CC(=O)N(c3cccc(C)c3)C2=O)C1 (centres undefined)	5%[38.3 µM]	-8	-6%	19	?	1%[46.1 µM]
O=c1c(-c2cc(F)cc(F)c2)nc2cnc(N3CCOCC3)nc2n1C1CC1	8.9µM*	.	?	.	?	.
Cc1ccc(Cl)cc1NC(=S)N(Cc1ccccc1)Cc1cccnc1	8%	.	.	.	-15%	-41%
CCCSC1=N/C(=C/c2ccsc2)C(=O)N1c1ccccc1	7%	.	-19%	16	14µM*	-28%
